Each structure is given as a SMILES string. The source made the active and inactive calls. How the source made its calls: active means hit-call score of the fitted dose curve at least 0.9, where 1 is the maximum; inactive means score below 0.9.

Conditions in all cases: mRNA level, 48 h; actives raise or lower the signal
Read-out in assay [1]: Bcl-2 (BAX) gene, BAX (gene 581)
The assay can be described thus: LTEA_HepaRG_BAX: Life Technologies and Expression Analysis (LTEA) Assay for Bcl-2 (BAX) gene using HepaRG (AID 2283470). In outline: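 Gene expression measured by Fluidigm qRT-PCR with three housekeeping genes for normalisation. HepaRG cells, plated 48 h beforehand, treated 48 h at up to 100 uM (8-point, half-log) in 0.5% DMSO. Bidirectional fitting versus DMSO.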

Read-out in assay [2]: adenosine kinase (ADK) gene, ADK (gene 132)
The assay is described as follows: LTEA_HepaRG_ADK: Life Technologies and Expression Analysis (LTEA) Assay for adenosine kinase (ADK) gene using HepaRG (AID 2283471). In outline: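 HepaRG (human liver), 48 h chemical exposure, 8-pt half-log series, top 100 uM, 0.5% DMSO vehicle. Readout: ADK mRNA by qRT-PCR vs housekeeping genes; bidirectional curve fit relative to DMSO baseline.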

Read-out in assay [3]: Alpha-fetoprotein (AFP) gene, AFP (gene 174)
The assay is described as follows: LTEA_HepaRG_AFP: Life Technologies and Expression Analysis (LTEA) Assay for Alpha-fetoprotein (AFP) gene using HepaRG (AID 2283472). In outline: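 AFP transcript measured by TaqMan qRT-PCR with three housekeeping genes for normalization, after 48 h chemical treatment of HepaRG cells (top 100 uM, half-log steps, 0.5% DMSO). Gain or loss fitted against vehicle.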

Read-out in the next assay: BCL2L11 (gene 10018)
The assay can be described thus: LTEA_HepaRG_BCL2L11: Life Technologies and Expression Analysis (LTEA) Assay for Bcl-2 (BCL2L11) gene using HepaRG (AID 2283473). In outline: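 Read-out is BCL2L11 transcript level by qRT-PCR, normalized to three housekeeping genes and fitted bidirectionally against 0.5% DMSO vehicle. HepaRG cells received chemicals for 48 h in serum-free induction medium, 100 uM down in half-log dilutions.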

Read-out in assay [4]: Apoptosis regulator Bcl-2 (Homo sapiens) (UniProt P10415)
The assay is described as follows: LTEA_HepaRG_BCL2: Life Technologies and Expression Analysis (LTEA) Assay for Bcl-2 gene using HepaRG (AID 2283475). In outline: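 qRT-PCR of BCL2 transcript, normalized to three housekeeping genes (ACTB, GAPDH, POLR2A), after 48 h chemical exposure of HepaRG cells; concentrations top 100 uM with half-log dilutions, 0.5% DMSO vehicle, duplicates; changes up or down fitted relative to vehicle.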

Read-out in assay [5]: Bcl-2 (BID) gene, BID (gene 637)
The assay is described as follows: LTEA_HepaRG_BID: Life Technologies and Expression Analysis (LTEA) Assay for Bcl-2 (BID) gene using HepaRG (AID 2283476). In a few lines:
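Duplicate 48 h treatments of HepaRG cells in serum-free induction medium spanned 100 uM downward in half-log steps, 0.5% DMSO. Transcript change quantified by qRT-PCR against three housekeeping genes, fitted up or down versus DMSO.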

Read-out in another assay: Caspase-3 (Homo sapiens) (UniProt P42574)
The assay can be described thus: LTEA_HepaRG_CASP3: Life Technologies and Expression Analysis (LTEA) Assay for cysteine-aspartic acid protease (CASP3) using HepaRG (AID 2283477). In outline: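 Read-out is CASP3 mRNA level by TaqMan qRT-PCR in human HepaRG cells after 48 h chemical exposure. Eight half-log concentrations topping at 100 uM were tested in 0.5% DMSO; gain or loss was fitted relative to DMSO.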

Read-out in assay [6]: Cytochrome P450 (CYP1A2), CYP1A2 (gene 1544)
The assay is described as follows: LTEA_HepaRG_CYP1A2: Life Technologies and Expression Analysis (LTEA) Assay for Cytochrome P450 (CYP1A2) using HepaRG (AID 2283479). In a few lines: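 CYP1A2 transcript induction or loss, quantified by Fluidigm qRT-PCR against three housekeeping genes, was fitted bidirectionally against 0.5% DMSO controls. Human HepaRG cells received eight half-log concentrations from 100 uM over 48 h.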

Read-out in assay [7]: cysteine-aspartic acid protease (CASP8), CASP8 (gene 841)
The assay is described as follows: LTEA_HepaRG_CASP8: Life Technologies and Expression Analysis (LTEA) Assay for cysteine-aspartic acid protease (CASP8) using HepaRG (AID 2283480). In a few lines: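 Concentration-response in duplicate up to 100 uM (half-log steps, 0.5% DMSO) on differentiated HepaRG cultures for 48 h. Expression change of CASP8 mRNA is determined by TaqMan qRT-PCR with housekeeping-gene normalization.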

Read-out in assay [8]: Cytochrome P450 (CYP2B6), CYP2B6 (gene 1555)
The assay is described as follows: LTEA_HepaRG_CYP2B6: Life Technologies and Expression Analysis (LTEA) Assay for Cytochrome P450 (CYP2B6) using HepaRG (AID 2283481). In outline: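 HepaRG cells plated 48 h, switched to serum-free induction medium, then dosed 48 h (8 points, half-log from 100 uM, 0.5% DMSO). RNA isolated; CYP2B6 expression measured by qRT-PCR; gain or loss fitted relative to DMSO.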

Read-out in assay [9]: Cytochrome P450 2C19 (Homo sapiens) (UniProt P33261)
The assay can be described thus: LTEA_HepaRG_CYP2C19: Life Technologies and Expression Analysis (LTEA) Assay for CYP2C19 using HepaRG (AID 2283482). In a few lines: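 Transcript levels of CYP2C19 were quantified by qRT-PCR after HepaRG cells were treated for 48 hours with test chemicals up to 100 uM (eight half-log concentrations, 0.5% DMSO vehicle). Gain or loss of signal was fitted relative to DMSO.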

Read-out in a further assay: CYP2C8 (gene 1558)
The assay is described as follows: LTEA_HepaRG_CYP2C8: Life Technologies and Expression Analysis (LTEA) Assay for CYP2C8 using HepaRG (AID 2283483). In outline: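 This is a transcriptional endpoint in HepaRG cultures: 48 h exposure, highest concentration 100 uM. CYP2C8 mRNA is quantified by TaqMan qRT-PCR.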

Read-out in the next assay: CYP2C9 (gene 1559)
The assay is described as follows: LTEA_HepaRG_CYP2C9: Life Technologies and Expression Analysis (LTEA) Assay for CYP2C9 using HepaRG (AID 2283484). In outline:
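Eight-point concentration-response (highest 100 uM, half-log dilutions) in HepaRG cells for 48 h; CYP2C9 expression by qRT-PCR normalized to ACTB, GAPDH, POLR2A. Bidirectional fit, DMSO baseline.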

Read-out in another assay: CYP2E1 (gene 1571)
The assay can be described thus: LTEA_HepaRG_CYP2E1: Life Technologies and Expression Analysis (LTEA) Assay for CYP2E1 using HepaRG (AID 2283485). In outline: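 CYP2E1 transcript measured by Fluidigm qRT-PCR against three housekeeping genes in human HepaRG cells treated 48 h (top 100 uM, half-log steps, 0.5% DMSO vehicle). Gain or loss fitted relative to DMSO baseline.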

Read-out in the next assay: CYP4A11 (gene 1579)
The assay can be described thus: LTEA_HepaRG_CYP4A11: Life Technologies and Expression Analysis (LTEA) Assay for CYP4A11 using HepaRG (AID 2283486). In outline:
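HepaRG, 48 h chem exposure, 8 conc (100 uM top, half-log), 0.5% DMSO vehicle; qRT-PCR readout, housekeeping-gene normalized; bidirectional curve fit vs DMSO baseline.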

Read-out in assay [10]: DNA damage-inducible transcript 3 (DDIT3), DDIT3 (gene 1649)
The assay is described as follows: LTEA_HepaRG_DDIT3: Life Technologies and Expression Analysis (LTEA) Assay for DNA damage-inducible transcript 3 (DDIT3) using HepaRG (AID 2283488). In a few lines:
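DDIT3 transcript was quantified by qRT-PCR with ACTB/GAPDH/POLR2A normalization after 48 h chemical treatment of differentiated HepaRG cells in 0.5% DMSO. Dosing was eight-point, half-log, top 100 uM, duplicate wells. Curves fitted bidirectionally versus DMSO.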

Read-out in assay [11]: Pro-epidermal growth factor (Homo sapiens) (UniProt P01133)
The assay can be described thus: LTEA_HepaRG_EGF: Life Technologies and Expression Analysis (LTEA) Assay for Epidermal growth factor (EGF) using HepaRG (AID 2283489). In a few lines:
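HepaRG, 48 h dosing, 100 uM top, half-log x8, 0.5% DMSO. Readout: TaqMan qRT-PCR (Fluidigm array), housekeeping-normalized. Gain or loss of signal fit vs DMSO.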

Read-out in assay [12]: Cytochrome P450 3A4 (Homo sapiens) (UniProt P08684)
The assay can be described thus: LTEA_HepaRG_CYP3A4: Life Technologies and Expression Analysis (LTEA) Assay for CYP3A4 using HepaRG (AID 2283487). In a few lines:
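CYP3A4 transcript measured by TaqMan qRT-PCR and normalized to three housekeeping genes after 48 h chemical exposure of human HepaRG cells. Top concentration 100 uM, half-log steps, 0.5% DMSO vehicle; gain or loss fitted against DMSO baseline.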

Read-out in assay [13]: Cytochrome P450 (CYP24A1), CYP24A1 (gene 1591)
The assay is described as follows: LTEA_HepaRG_CYP24A1: Life Technologies and Expression Analysis (LTEA) Assay for Cytochrome P450 (CYP24A1) using HepaRG (AID 2283478). In outline: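 HepaRG, 48 h chemical exposure, 8-pt half-log CRC from 100 uM, 0.5% DMSO vehicle, duplicates. Endpoint: CYP24A1 mRNA by Fluidigm TaqMan qRT-PCR, normalized ACTB/GAPDH/POLR2A; gain/loss fit vs DMSO.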

Sequence of Cytochrome P450 3A4 (Homo sapiens) (P08684 whole entry, looked up): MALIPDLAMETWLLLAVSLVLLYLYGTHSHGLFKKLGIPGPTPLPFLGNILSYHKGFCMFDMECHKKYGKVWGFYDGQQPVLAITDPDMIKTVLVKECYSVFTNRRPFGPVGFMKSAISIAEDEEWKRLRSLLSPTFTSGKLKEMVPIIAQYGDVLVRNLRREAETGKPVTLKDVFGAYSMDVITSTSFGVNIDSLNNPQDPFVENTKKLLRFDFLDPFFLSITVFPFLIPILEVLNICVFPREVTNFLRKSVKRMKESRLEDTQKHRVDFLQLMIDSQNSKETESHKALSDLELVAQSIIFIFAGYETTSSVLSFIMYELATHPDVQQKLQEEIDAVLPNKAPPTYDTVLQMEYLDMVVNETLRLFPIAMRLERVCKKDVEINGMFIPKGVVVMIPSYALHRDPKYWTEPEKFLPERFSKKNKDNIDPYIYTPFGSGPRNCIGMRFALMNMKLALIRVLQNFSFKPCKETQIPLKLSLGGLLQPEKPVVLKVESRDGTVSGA
Sequence of Cytochrome P450 2C19 (Homo sapiens) (P33261 whole entry, looked up): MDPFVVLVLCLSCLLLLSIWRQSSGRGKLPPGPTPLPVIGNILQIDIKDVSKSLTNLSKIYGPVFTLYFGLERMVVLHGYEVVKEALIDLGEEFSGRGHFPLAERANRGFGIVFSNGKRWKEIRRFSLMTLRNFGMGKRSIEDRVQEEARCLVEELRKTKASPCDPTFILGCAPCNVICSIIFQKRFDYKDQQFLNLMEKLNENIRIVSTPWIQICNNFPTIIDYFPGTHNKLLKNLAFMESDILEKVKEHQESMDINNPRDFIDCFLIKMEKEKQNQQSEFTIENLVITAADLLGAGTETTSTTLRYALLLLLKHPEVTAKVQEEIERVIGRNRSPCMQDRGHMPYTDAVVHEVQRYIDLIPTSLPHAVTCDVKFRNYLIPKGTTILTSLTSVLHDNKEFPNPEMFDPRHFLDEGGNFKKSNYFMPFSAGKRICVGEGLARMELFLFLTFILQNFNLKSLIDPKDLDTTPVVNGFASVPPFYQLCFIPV
Sequence of Caspase-3 (Homo sapiens) (P42574 whole entry, looked up): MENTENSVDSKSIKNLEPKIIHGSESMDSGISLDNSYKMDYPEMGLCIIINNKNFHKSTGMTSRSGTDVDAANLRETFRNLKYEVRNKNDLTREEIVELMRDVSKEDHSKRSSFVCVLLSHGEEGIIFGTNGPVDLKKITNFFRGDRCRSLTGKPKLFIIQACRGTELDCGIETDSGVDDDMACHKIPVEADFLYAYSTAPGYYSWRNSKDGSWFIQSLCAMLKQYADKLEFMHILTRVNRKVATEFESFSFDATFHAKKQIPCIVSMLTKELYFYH
Sequence of Apoptosis regulator Bcl-2 (Homo sapiens) (P10415 whole entry, looked up): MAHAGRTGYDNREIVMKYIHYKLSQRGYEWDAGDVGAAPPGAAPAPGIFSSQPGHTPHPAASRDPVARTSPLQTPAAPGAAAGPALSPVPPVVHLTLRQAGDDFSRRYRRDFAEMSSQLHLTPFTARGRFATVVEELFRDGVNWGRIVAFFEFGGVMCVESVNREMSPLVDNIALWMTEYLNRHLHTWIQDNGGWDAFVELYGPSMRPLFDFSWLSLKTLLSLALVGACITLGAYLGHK

As to `COc1ccc2cc(S(=O)(=O)N[C@H](CC(=O)N[C@H](Cc3ccc(CN4[C@H](C)CCC[C@@H]4C)cc3)C(=O)N(C)C(C)C)c3ccc4c(c3)OCO4)ccc2c1`, the AC50 was 81.8 µM (active) in [1]; 13.3 µM (active) in assay [2]; 84.9 µM (active) in the assay with BCL2L11 (gene 10018); 21.6 µM (active) in [5]; 19.4 µM (active) with Caspase-3 (Homo sapiens); 7.93 µM (active) in assay [6]. Besides, the half-maximal activity concentration (AC50) in [7] is 25.1 µM (active); in assay [8], 11.5 µM (active); in [9], 23.7 µM (active); with CYP2C9 (gene 1559), 11.9 µM (active); in the assay with CYP2E1 (gene 1571), 29.7 µM (active); in the assay with CYP4A11 (gene 1579), 20.7 µM (active). The AC50 in [10] is 20.4 µM (active). The outcome (in [3]; in assay [4]; with CYP2C8 (gene 1558); in assay [11]) was inactive.
In the case of `CC1=CC(=O)/C(=C(/C)O)C(=O)O1`, the molecule was called inactive (in assay [1]; in assay [2]; in assay [3]; with BCL2L11 (gene 10018); in [4]; in [5]). Besides, the molecule was classed as inactive (with Caspase-3 (Homo sapiens); in assay [6]; in assay [7]; in [8]; in assay [9]; with CYP2C8 (gene 1558)). Further, the molecule was called inactive (with CYP2C9 (gene 1559); with CYP2E1 (gene 1571); with CYP4A11 (gene 1579); in [12]; in assay [10]; in assay [11]).
In the case of `c1ccc2n[nH]nc2c1`, the call (in assay [1]; in assay [2]; in [3]; in the assay with BCL2L11 (gene 10018); in assay [4]; in assay [5]) was inactive. Besides, the molecule was called inactive (with Caspase-3 (Homo sapiens); in assay [13]; in assay [6]; in assay [7]; in assay [8]; in assay [9]). Also, the molecule was classed as inactive (with CYP2C8 (gene 1558); with CYP2C9 (gene 1559); in the assay with CYP2E1 (gene 1571); in the assay with CYP4A11 (gene 1579); in assay [12]; in assay [10]). In addition, the result in [11] was inactive.
For `c1ccc2ccccc2c1`, the molecule was called inactive (in [1]; in assay [2]; in [3]; with BCL2L11 (gene 10018); in assay [4]; in assay [5]). For the same molecule, the call (in the assay with Caspase-3 (Homo sapiens); in [6]; in assay [7]; in assay [9]; with CYP2C8 (gene 1558); with CYP2C9 (gene 1559)) was inactive. The molecule was called inactive (with CYP2E1 (gene 1571); with CYP4A11 (gene 1579); in [10]; in [11]). In assay [8], the AC50 was 12.1 µM (active).
As for `CC(C)(c1cc(Br)c(O)c(Br)c1)c1cc(Br)c(O)c(Br)c1`, the concentration at half-maximal activity (AC50) in assay [1] is 22.6 µM (active); in assay [2], 92.5 µM (active); in assay [8], 89.3 µM (active); in the assay with CYP2E1 (gene 1571), 85.6 µM (active). The result (in assay [3]; with BCL2L11 (gene 10018); in assay [4]; in [5]; in [6]; in [7]) was inactive. Also, the call (in assay [9]; with CYP2C8 (gene 1558); with CYP2C9 (gene 1559); with CYP4A11 (gene 1579); in [12]; in [10]) was inactive. For the same molecule, the result in [11] was inactive.
As to `NCc1cccc(C2CCN(C(=O)c3ccc(C#Cc4ccccc4F)o3)CC2)c1`, the result (in assay [1]; in [2]; in assay [4]; in the assay with Caspase-3 (Homo sapiens); in [11]) was inactive. The AC50 in assay [3] is 83.7 µM (active); in the assay with BCL2L11 (gene 10018) it was 83.1 µM (active); in [5] it was 79.9 µM (active); in assay [6] it was 90 µM (active); in assay [7] it was 78 µM (active); in [8], 83 µM (active). Also, the AC50 in [9] is 89.3 µM (active); in the assay with CYP2C8 (gene 1558) it was 94 µM (active); with CYP2C9 (gene 1559), 91.7 µM (active); with CYP2E1 (gene 1571) it was 79.3 µM (active); with CYP4A11 (gene 1579), 82.4 µM (active); in [10], 75.4 µM (active).

One may read the AC50 as the midpoint of the concentration-response curve, whichever way the signal moves.

Source of the values: PubChem BioAssay (EPA / NIEHS).
